Among all 5,500 compounds or so, about 2,000 (36%) were called active. Another 18% or so got no clear call; they are omitted. No stated cut-off is given here; in the data, active means normalized growth mostly below about 0.91 (no sharp cut-off); inconclusive means no clear call, values can overlap the other calls; inactive means mostly above about 0.92. Some of the results follow.
Assay: chemical genetic growth profiling, strain panel (AID 1159580);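 further: tested at 20 µM; growth read once vehicle control cultures reached saturation at 30 °C; 1 = growth at the plate median or of vehicle wells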
Settings: growth OD

Measured: normalized growth

CC(=C(CCOP(=O)(O)O)SC(=O)c1ccccc1)N(C=O)Cc1cnc(C)nc1N
inactive: S. cerevisiae deletion strains, locus YAL013W, strain DEP1, stronger effect = lower value 1.01 | S. cerevisiae deletion strains, locus YBR021W, strain FUR4, stronger effect = lower value 1.01 | S. cerevisiae deletion strains, locus YBR229C, strain ROT2, stronger effect = lower value 1.01 | S. cerevisiae deletion strains, locus YCL029C, strain bik1, stronger effect = lower value 1 | S. cerevisiae deletion strains, locus YDL035C, strain GPR1, stronger effect = lower value 1.02 | S. cerevisiae deletion strains, locus YDL074C, strain BRE1, stronger effect = lower value 1.01 | S. cerevisiae deletion strains, locus YDL101C, strain DUN1, stronger effect = lower value 1.01 | S. cerevisiae deletion strains, locus YDL134C, strain PPH21, stronger effect = lower value 1.02 | S. cerevisiae deletion strains, locus YDL185W, strain tfp1, stronger effect = lower value 1.01 | S. cerevisiae deletion strains, locus YDL192W, strain arf1, stronger effect = lower value 1.01 | S. cerevisiae deletion strains, locus YDR101C, strain arx1, stronger effect = lower value 1 | S. cerevisiae deletion strains, locus YDR150W, strain NUM1, stronger effect = lower value 1.01 | S. cerevisiae deletion strains, locus YDR162C, strain NBP2, stronger effect = lower value 1.01 | S. cerevisiae deletion strains, locus YDR318W, strain mcm21, stronger effect = lower value 1.02 | S. cerevisiae deletion strains, locus YDR388W, stronger effect = lower value 1.01 | S. cerevisiae deletion strains, locus YDR502C, strain sam2, stronger effect = lower value 1.01 | S. cerevisiae deletion strains, locus YEL061C, strain CIN8, stronger effect = lower value 1.01 | S. cerevisiae deletion strains, locus YER110C, stronger effect = lower value 1.02 | S. cerevisiae deletion strains, locus YER155C, strain BEM2, stronger effect = lower value 1.01 | S. cerevisiae deletion strains, locus YER167W, strain BCK2, stronger effect = lower value 1.01 | S. cerevisiae deletion strains, locus YGL078C, strain dbp3, stronger effect = lower value 1.02 | S. cerevisiae deletion strains, locus YGL086W, strain mad1, stronger effect = lower value 1.01 | S. cerevisiae deletion strains, locus YGL248W, strain PDE1, stronger effect = lower value 1 | S. cerevisiae deletion strains, locus YGR135W, strain pre9, stronger effect = lower value 1.02 | S. cerevisiae deletion strains, locus YGR229C, strain SMI1, stronger effect = lower value 1.02 | S. cerevisiae deletion strains, locus YGR252W, strain gcn5, stronger effect = lower value 1 | S. cerevisiae deletion strains, locus YHR030C, strain SLT2, stronger effect = lower value 1.01 | S. cerevisiae deletion strains, locus YHR079C, strain IRE1 (second series), stronger effect = lower value 1.01 | S. cerevisiae deletion strains, locus YHR094C, strain hxt1, stronger effect = lower value 1.01 | S. cerevisiae deletion strains, locus YHR129C, strain ARP1, stronger effect = lower value 1 | S. cerevisiae deletion strains, locus YHR200W, strain rpn10, stronger effect = lower value 1.01 | S. cerevisiae deletion strains, locus YIL066C, strain RNR3, stronger effect = lower value 1.02 | S. cerevisiae deletion strains, locus YIL073C, strain SPO22, stronger effect = lower value 1.05 | S. cerevisiae deletion strains, locus YIL125W, strain kgd1, stronger effect = lower value 1.01 | S. cerevisiae deletion strains, locus YIR030C, strain dcg1, stronger effect = lower value 1.02 | S. cerevisiae deletion strains, locus YJL095W, strain BCK1, stronger effect = lower value 1.01 | S. cerevisiae deletion strains, locus YJL134W, strain LCB3, stronger effect = lower value 1.01 | S. cerevisiae deletion strains, locus YJL168C, strain set2, stronger effect = lower value 1.01 | S. cerevisiae deletion strains, locus YJL187C, strain SWE1 (second series), stronger effect = lower value 1.01 | S. cerevisiae deletion strains, locus YJR043C, strain POL32, stronger effect = lower value 1.01 | S. cerevisiae deletion strains, locus YJR075W, strain HOC1, stronger effect = lower value 1.01 | S. cerevisiae deletion strains, locus YKL009W, strain mrt4, stronger effect = lower value 1.01 | S. cerevisiae deletion strains, locus YKL068W, stronger effect = lower value 1.02 | S. cerevisiae deletion strains, locus YKL085W, strain MDH1 (second series), stronger effect = lower value 1.01 | S. cerevisiae deletion strains, locus YKL085W, strain MDH1, stronger effect = lower value 1.01 | S. cerevisiae deletion strains, locus YKL190W, strain CNB1, stronger effect = lower value 1.01 | S. cerevisiae deletion strains, locus YKR001C, strain vps1, stronger effect = lower value 1.01 | S. cerevisiae deletion strains, locus YLR039C, strain RIC1, stronger effect = lower value 1.02 | S. cerevisiae deletion strains, locus YLR058C, strain SHM2, stronger effect = lower value 1.02 | S. cerevisiae deletion strains, locus YLR102C, strain apc9, stronger effect = lower value 1.01 | S. cerevisiae deletion strains, locus YLR262C, strain YPT6, stronger effect = lower value 0.991 | S. cerevisiae deletion strains, locus YLR268W, strain sec22, stronger effect = lower value 1 | S. cerevisiae deletion strains, locus YLR330W, strain CHS5, stronger effect = lower value 1.01 | S. cerevisiae deletion strains, locus YLR342W, strain FKS1 (second series), stronger effect = lower value 1 | S. cerevisiae deletion strains, locus YLR371W, strain rom2, stronger effect = lower value 1.02 | S. cerevisiae deletion strains, locus YLR418C, strain cdc73, stronger effect = lower value 1.02 | S. cerevisiae deletion strains, locus YML016C, strain PPZ1, stronger effect = lower value 1.01 | S. cerevisiae deletion strains, locus YML032C, strain rad52, stronger effect = lower value 1.01 | S. cerevisiae deletion strains, locus YML124C, strain tub3, stronger effect = lower value 1.01 | S. cerevisiae deletion strains, locus YMR078C, strain ctf18, stronger effect = lower value 1.01 | S. cerevisiae deletion strains, locus YMR223W, strain ubp8, stronger effect = lower value 1.02 | S. cerevisiae deletion strains, locus YMR263W, strain SAP30, stronger effect = lower value 1.01 | S. cerevisiae deletion strains, locus YMR307W, strain GAS1, stronger effect = lower value 1.03 | S. cerevisiae deletion strains, locus YNL067W, strain RPL9B, stronger effect = lower value 1.01 | S. cerevisiae deletion strains, locus YNL128W, strain TEP1, stronger effect = lower value 1.02 | S. cerevisiae deletion strains, locus YNL233W, strain BNI4, stronger effect = lower value 1.03 | S. cerevisiae deletion strains, locus YNL250W, strain rad50, stronger effect = lower value 1.01 | S. cerevisiae deletion strains, locus YNL271C, strain bni1, stronger effect = lower value 1.02 | S. cerevisiae deletion strains, locus YNL298W, strain CLA4, stronger effect = lower value 1.01 | S. cerevisiae deletion strains, locus YNL307C, strain MCK1, stronger effect = lower value 1.02 | S. cerevisiae deletion strains, locus YNL322C, strain KRE1, stronger effect = lower value 1.01 | S. cerevisiae deletion strains, locus YNR052C, strain pop2, stronger effect = lower value 1.02 | S. cerevisiae deletion strains, locus YOL006C, strain TOP1, stronger effect = lower value 1.01 | S. cerevisiae deletion strains, locus YOL012C, strain htz1 1.14 | S. cerevisiae deletion strains, locus YOL147C, strain pex11, stronger effect = lower value 1.02 | S. cerevisiae deletion strains, locus YOR061W, strain CKA2, stronger effect = lower value 1.01 | S. cerevisiae deletion strains, locus YOR069W, strain VPS5, stronger effect = lower value 1.01 | S. cerevisiae deletion strains, locus YOR136W, strain idh2, stronger effect = lower value 1.02 | S. cerevisiae deletion strains, locus YOR144C, strain elg1, stronger effect = lower value 1.01 | S. cerevisiae deletion strains, locus YOR184W, strain ser1, stronger effect = lower value 1.02 | S. cerevisiae deletion strains, locus YOR316C, strain cot1, stronger effect = lower value 1.01 | S. cerevisiae deletion strains, locus YPL055C, strain LGE1, stronger effect = lower value 1.01 | S. cerevisiae deletion strains, locus YPR119W, strain clb2, stronger effect = lower value 1 | S. cerevisiae deletion strains, locus YPR141C, strain kar3, stronger effect = lower value 1.02 | S. cerevisiae deletion strains, locus YPR163C, strain tif3, stronger effect = lower value 1.01 | S. cerevisiae deletion strains, locus YPR167C, strain met16, stronger effect = lower value 1.01 | S. cerevisiae deletion strains, strain wtn01, stronger effect = lower value 1.01 | S. cerevisiae strains, strain wild type, stronger effect = lower value 1.01

Reference: PubChem BioAssay AID1159580 (chemical genetic matrix, 2015)
